Activity calls are given as the source filed them.

Assay [1] concerns PRMT1 (protein arginine N-methyltransferase 1). Put plainly: small molecules binding arginine methyltransferase PRMT1 – biochemical, small-molecule microarray, 635 nm fluorescence, primary screen (AID 1088).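 Further: binding of Prmt1 protein to compounds spotted on small-molecule microarray slides.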 As to conditions: higher = more signal.
The nature of assay [2]: growth effects on S. cerevisiae YJM789 – YJM789 clinical isolate, OD600, 24 h, basal, primary screen (AID 1089).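 Further: growth of clinical yeast isolate S. cerevisiae YJM 789 seeded 1000 cells per well; test concentration not given here.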 As to conditions: higher = more signal, called active from +8 up or from −8 down.
The nature of assay [3]: S. pombe growth modifiers, basal conditions – strain 972, OD600, 24 h, no modulator, primary screen (AID 1090).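 Further: basal condition with compound alone and no growth modifier present; test concentration not given here.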 Particulars: S. pombe 972 growth, higher = more signal, called active from +8 up or from −8 down.
The nature of assay [4]: budding yeast growth modifiers under rapamycin – strain BY4716, OD600, 96 h, primary screen (AID 1091). Further: test concentration not given here. Particulars: S. cerevisiae BY4716 + rapamycin, higher = more signal, called active from +8 up or from −8 down.
Assay [5] addresses Torsin-1A-interacting protein 2 (Homo sapiens) (UniProt Q8NFQ8). Put plainly: small molecules binding lysate-expressed LULL1 – cell lysate, human LULL1 lysate, 635/667 nm fluorescence, primary screen (AID 1092).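 Further: probe is lysate of COS7 cells overexpressing human LULL1; score merges per-feature 667 nm fluorescence with signal-to-noise.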 As to conditions: small-molecule microarray, hLULL1 lysate binding, 635 nm fluorescence; higher = more signal.
Assay [6] is described as follows: optical density change of DRC41 E. coli – strain DRC41, OD650, 24 h, E. coli filamentation project, primary screen (AID 1093).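 Further: MC1000 strain lacking acrAB efflux and sulA so SOS filamentation is blocked; test concentration not given here.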 Particulars: E. coli DRC41 growth, higher = more signal, called active from +8 up or from −8 down.
A short description of assay [7]: probe aLefty2 binding to arrayed compounds – biochemical, biotinylated probe, 635/667 nm fluorescence, primary screen (AID 1094).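 Further: score merges spot fluorescence near 667 nm with spot signal-to-noise ratio.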 Particulars: small-molecule microarray, higher = more signal.
For assay [8], the system named is Noggin (protein binding on small-molecule microarray). Put plainly: small molecules binding Noggin protein – biochemical, 635/667 nm fluorescence, primary screen (AID 1095).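 Further: score merges 667 nm feature fluorescence with signal to noise over triplicate slides.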 As to conditions: 635 nm fluorescence, higher = more signal.
In assay [9] the target is Neurogenic locus notch homolog protein 3 (Homo sapiens) (UniProt Q9UM47). As to the kind of experiment: small molecules binding NOTCH3 protein – biochemical, 635/667 nm fluorescence, primary screen (AID 1096). Particulars: small-molecule microarray, 635 nm fluorescence, higher = more signal.
Neurogenic locus notch homolog protein 3 (Homo sapiens), sequence (Q9UM47 whole entry, looked up): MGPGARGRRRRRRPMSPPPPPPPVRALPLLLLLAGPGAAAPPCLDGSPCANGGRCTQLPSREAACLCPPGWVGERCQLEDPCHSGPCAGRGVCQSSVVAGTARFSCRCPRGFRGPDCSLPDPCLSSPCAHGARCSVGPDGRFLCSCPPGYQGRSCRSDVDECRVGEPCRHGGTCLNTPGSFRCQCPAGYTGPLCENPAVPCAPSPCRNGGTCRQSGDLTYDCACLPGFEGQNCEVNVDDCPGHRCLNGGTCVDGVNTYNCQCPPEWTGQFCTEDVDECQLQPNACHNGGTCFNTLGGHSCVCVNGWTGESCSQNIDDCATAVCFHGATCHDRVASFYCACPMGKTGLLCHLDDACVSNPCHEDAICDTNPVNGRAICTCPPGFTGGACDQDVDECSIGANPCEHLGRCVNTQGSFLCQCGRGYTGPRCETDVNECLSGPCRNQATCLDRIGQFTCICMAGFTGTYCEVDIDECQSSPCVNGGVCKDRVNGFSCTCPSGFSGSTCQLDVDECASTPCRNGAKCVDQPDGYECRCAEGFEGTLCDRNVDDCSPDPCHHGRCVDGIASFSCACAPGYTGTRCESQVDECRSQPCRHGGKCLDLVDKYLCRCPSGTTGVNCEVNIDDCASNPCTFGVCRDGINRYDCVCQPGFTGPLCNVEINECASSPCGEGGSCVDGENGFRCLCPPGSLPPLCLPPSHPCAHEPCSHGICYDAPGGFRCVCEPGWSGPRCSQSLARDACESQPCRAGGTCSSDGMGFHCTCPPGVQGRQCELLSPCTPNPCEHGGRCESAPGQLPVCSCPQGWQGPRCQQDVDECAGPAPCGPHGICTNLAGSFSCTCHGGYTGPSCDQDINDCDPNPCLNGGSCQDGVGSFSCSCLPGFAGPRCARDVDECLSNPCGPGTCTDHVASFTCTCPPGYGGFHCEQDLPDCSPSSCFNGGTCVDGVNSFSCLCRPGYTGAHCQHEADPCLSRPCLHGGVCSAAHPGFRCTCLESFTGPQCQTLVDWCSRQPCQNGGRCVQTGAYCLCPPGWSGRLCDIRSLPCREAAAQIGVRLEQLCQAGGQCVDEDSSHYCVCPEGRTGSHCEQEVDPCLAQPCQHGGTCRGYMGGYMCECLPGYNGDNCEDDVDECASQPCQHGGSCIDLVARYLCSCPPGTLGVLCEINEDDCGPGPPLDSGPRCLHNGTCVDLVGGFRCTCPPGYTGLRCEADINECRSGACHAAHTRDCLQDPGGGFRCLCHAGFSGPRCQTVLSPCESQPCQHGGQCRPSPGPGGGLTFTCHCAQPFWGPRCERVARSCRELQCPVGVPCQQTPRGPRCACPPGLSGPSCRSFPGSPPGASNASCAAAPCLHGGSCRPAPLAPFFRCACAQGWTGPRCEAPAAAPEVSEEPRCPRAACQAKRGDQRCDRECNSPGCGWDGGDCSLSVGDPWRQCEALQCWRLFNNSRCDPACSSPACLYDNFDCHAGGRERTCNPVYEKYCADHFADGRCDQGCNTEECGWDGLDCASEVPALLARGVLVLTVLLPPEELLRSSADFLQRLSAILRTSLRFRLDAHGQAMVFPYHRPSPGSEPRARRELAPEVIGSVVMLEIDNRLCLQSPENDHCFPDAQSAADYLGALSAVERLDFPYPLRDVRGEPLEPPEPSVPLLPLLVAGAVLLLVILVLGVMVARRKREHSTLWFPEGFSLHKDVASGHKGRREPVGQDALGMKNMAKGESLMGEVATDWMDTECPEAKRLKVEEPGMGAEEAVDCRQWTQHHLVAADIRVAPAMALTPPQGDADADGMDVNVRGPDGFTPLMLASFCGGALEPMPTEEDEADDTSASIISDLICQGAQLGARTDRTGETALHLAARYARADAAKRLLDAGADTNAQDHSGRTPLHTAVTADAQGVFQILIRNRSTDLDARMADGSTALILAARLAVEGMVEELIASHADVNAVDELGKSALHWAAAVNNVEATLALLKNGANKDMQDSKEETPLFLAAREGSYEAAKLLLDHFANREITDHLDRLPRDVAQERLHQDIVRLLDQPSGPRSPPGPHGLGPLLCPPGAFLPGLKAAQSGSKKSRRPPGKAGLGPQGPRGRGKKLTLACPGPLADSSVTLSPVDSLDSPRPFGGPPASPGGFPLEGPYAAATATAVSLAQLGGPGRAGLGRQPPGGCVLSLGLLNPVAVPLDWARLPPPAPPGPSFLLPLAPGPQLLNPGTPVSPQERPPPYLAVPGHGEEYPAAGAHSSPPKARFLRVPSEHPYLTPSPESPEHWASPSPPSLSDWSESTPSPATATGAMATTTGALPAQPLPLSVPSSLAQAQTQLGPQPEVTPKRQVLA
Assay [10] in a line: probe aEGFR binding to arrayed compounds – biochemical, biotinylated probe, 635/667 nm fluorescence, primary screen (AID 1097).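 Further: probe is a biotinylated anti-EGFR antibody binding compounds printed on slides; score combines fluorescence near 667 nm and signal to noise of each spot.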 As to conditions: small-molecule microarray, higher = more signal.
The test system of assay [11] is Plasmodium falciparum Sir2 (PF13_0152, Sir2A). As to the kind of experiment: Plasmodium falciparum Sir2A binding compounds – biochemical, small-molecule microarray, 635 nm fluorescence, primary screen (AID 1098).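 Further: score merges spot fluorescence intensity with its signal-to-noise ratio.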 As to conditions: fluorescence 635 nm, higher = more signal.
A short description of assay [12]: probe aDKK1 binding to arrayed compounds – biochemical, biotinylated probe, 635/667 nm fluorescence, primary screen (AID 1099).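 Further: score merges 667nm spot fluorescence with signal to noise across triplicate slides; reference of the scale not given here.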 As to conditions: small-molecule microarray, higher = more signal.
Assay [13] in a line: probe aCHRDL2 binding to arrayed compounds – biochemical, biotinylated probe, 635/667 nm fluorescence, primary screen (AID 1100). Particulars: small-molecule microarray, higher = more signal.
Assay [14] is described as follows: change in splice reporter luminescence, either direction, cell-based, HEK293, spliceosome inhibition project, primary screen (AID 1101).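 Further: HEK293 cells carrying a splicing-competent luciferase reporter gene; test concentration not given here.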 Particulars: HEK293 splicing luciferase reporter, 24 h, higher = more signal, called active from +8 up or from −8 down.
Assay [15] concerns the target Fibroblast growth factor 10 (Homo sapiens) (UniProt O15520). Put plainly: compounds binding fibroblast growth factor 10 – biochemical, small-molecule microarray, 635 nm fluorescence, primary screen (AID 1102). Particulars: FGF10 binding, fluorescence 635 nm, higher = more signal.
Assay [16] deals with glycogen synthase kinase-3 (GSK3A per assay name; protocol says GSK3B). As to the kind of experiment: compounds binding glycogen synthase kinase-3 – biochemical, small-molecule microarray, 635 nm fluorescence, GSK3A, primary screen (AID 1103). Further: the record names both GSK3A and GSK3B. Particulars: fluorescence 635 nm, higher = more signal.
For assay [17], the target named is Epidermal growth factor receptor (Homo sapiens) (UniProt P00533). As to the kind of experiment: compounds binding epidermal growth factor receptor – biochemical, small-molecule microarray, 635 nm fluorescence, primary screen (AID 1104).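 Further: score merges 667 nm emission intensity with spot signal to noise over triplicate slides.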 As to conditions: EGFR binding, higher = more signal.
Epidermal growth factor receptor (Homo sapiens), sequence (P00533 whole entry, looked up): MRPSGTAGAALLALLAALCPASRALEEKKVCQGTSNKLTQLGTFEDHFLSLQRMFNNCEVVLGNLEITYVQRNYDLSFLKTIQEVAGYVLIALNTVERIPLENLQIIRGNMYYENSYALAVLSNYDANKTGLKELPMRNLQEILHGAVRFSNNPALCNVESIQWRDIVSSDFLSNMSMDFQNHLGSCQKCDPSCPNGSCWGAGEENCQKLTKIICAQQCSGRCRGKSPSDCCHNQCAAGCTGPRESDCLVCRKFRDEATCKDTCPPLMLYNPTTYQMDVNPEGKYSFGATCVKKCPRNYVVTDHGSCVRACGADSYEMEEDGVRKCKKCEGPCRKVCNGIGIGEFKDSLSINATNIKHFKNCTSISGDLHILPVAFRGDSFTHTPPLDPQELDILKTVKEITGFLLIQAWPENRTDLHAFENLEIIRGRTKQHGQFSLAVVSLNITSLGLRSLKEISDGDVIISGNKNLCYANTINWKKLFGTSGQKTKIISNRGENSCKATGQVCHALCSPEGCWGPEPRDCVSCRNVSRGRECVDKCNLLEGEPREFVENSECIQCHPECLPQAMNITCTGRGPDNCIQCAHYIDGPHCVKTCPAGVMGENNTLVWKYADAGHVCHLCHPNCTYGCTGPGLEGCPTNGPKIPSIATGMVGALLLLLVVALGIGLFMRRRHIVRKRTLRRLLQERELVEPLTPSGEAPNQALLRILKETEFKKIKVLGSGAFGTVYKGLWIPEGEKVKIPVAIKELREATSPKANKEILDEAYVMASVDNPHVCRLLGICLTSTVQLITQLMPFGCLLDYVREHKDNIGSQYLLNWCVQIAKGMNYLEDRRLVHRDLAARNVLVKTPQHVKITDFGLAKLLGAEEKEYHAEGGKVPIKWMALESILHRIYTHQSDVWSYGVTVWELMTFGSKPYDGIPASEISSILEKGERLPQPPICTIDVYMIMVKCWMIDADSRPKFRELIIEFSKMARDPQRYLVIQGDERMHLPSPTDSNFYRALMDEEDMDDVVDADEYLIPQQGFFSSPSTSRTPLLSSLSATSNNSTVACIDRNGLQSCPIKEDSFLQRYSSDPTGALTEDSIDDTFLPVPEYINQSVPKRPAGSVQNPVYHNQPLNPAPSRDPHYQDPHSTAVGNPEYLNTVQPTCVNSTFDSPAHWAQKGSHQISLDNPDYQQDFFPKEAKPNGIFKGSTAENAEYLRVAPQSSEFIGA
In assay [18] the target is Follistatin-related protein 3 (Homo sapiens) (UniProt O95633). Put plainly: compounds binding follistatin-related protein 3 – biochemical, small-molecule microarray, 635 nm fluorescence, primary screen (AID 1105).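 Further: score merges emission near 667 nm and signal to noise per printed spot across three slides.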 As to conditions: FSTL3 binding, higher = more signal.
Follistatin-related protein 3 (Homo sapiens), sequence (O95633 whole entry, looked up): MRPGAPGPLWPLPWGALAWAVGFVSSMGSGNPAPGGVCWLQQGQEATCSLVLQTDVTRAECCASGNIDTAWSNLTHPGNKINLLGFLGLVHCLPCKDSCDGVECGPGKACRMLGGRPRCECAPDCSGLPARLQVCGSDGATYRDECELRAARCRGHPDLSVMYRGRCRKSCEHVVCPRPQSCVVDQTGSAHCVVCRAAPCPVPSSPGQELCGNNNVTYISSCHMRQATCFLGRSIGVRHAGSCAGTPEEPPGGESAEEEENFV
Assay [19] deals with Dickkopf-related protein 1 (Homo sapiens) (UniProt O94907). As to the kind of experiment: small molecules binding DKK1 protein – biochemical, small-molecule microarray, 635 nm fluorescence scan, primary screen (AID 1106).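 Further: score merges emission near 667 nm with signal to noise over three replicate slides.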 As to conditions: higher = more signal.
Dickkopf-related protein 1 (Homo sapiens), sequence (O94907 whole entry, looked up): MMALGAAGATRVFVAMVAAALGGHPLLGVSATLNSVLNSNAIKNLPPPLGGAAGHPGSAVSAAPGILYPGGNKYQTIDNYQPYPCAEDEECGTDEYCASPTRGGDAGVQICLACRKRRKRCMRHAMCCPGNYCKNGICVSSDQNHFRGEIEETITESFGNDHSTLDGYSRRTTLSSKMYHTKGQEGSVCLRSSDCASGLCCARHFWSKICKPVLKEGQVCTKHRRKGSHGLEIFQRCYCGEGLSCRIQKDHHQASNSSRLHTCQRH
In assay [20] the test system is Inhibin beta A chain (activin A). As to the kind of experiment: small molecules binding activin A – biochemical, small-molecule microarray, 635 nm fluorescence scan, primary screen (AID 1107).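 Further: mouse activin A protein probed at 4.33 µg/mL on printed slides; score merges bound-protein fluorescence near 667 nm with spot signal-to-noise.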 Particulars: INHBA, higher = more signal.

Fibroblast growth factor 10 (Homo sapiens), sequence (O15520 whole entry, looked up): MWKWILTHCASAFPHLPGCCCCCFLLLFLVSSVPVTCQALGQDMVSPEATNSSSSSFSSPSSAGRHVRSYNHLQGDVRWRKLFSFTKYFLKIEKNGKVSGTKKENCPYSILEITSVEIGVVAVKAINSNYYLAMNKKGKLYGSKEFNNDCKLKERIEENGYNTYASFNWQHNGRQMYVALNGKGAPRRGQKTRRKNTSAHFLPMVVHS
Torsin-1A-interacting protein 2 (Homo sapiens), sequence (Q8NFQ8 whole entry, looked up): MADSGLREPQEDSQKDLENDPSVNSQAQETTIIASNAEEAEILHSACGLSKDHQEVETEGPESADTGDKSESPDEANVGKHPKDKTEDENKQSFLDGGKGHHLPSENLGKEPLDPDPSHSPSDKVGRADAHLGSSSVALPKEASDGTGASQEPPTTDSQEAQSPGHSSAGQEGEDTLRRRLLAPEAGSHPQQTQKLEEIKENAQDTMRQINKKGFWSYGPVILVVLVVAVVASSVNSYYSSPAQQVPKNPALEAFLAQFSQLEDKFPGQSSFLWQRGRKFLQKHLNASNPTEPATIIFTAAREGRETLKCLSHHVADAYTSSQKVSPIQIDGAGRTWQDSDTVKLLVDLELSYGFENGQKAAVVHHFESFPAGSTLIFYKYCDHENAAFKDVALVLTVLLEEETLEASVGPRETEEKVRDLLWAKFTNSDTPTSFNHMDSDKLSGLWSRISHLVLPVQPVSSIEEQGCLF

In the case of `O=C1NC(=O)C2C1C=CC(C(O)C=Cc1ccc([N+](=O)[O-])cc1)N2Nc1ccccn1` (stereo not given), the composite z-score is 0.403 in assay [1]; 1.51 in assay [5]; 0.0866 in assay [7]; 0.289 in [8]; -0.135 in [9]; -0.094 in assay [10]. Also, the composite z-score was 1.1 in [11]; 0.141 in assay [12]; 0.239 in assay [13]; 0.267 in assay [15]; -0.0039 in assay [16]; 1.07 in assay [17]. Also, the composite z-score in assay [18] amounted to 0.479; in assay [19], 0.697; in [20], 1.32. In addition, the z-score was 0.459 (inactive) in assay [2]; 1.31 (inactive) in [3]; -0.108 (inactive) in [4]; -0.298 (inactive) in assay [6]; 1.5 (inactive) in assay [14].
Turning to `C=CCNC(=O)[C@@H]1[C@H]2C(=O)O[C@H](c3ccccc3)[C@H](c3ccccc3)N2[C@H](c2ccc(OCCO)cc2)[C@@]12C(=O)N(C(=O)OCCOC)c1ccc(C#CC3(O)CCCCCC3)cc12`, the composite z-score is 1.56 in assay [1]; 1.6 in assay [5]; 0.505 in assay [7]; 0.205 in assay [8]; 0.955 in [9]; 0.108 in assay [10]. Moreover, the composite z-score worked out at 1.12 in assay [11]; 0.342 in assay [12]; 0.375 in [13]; 0.325 in [15]; 0.871 in assay [16]; 0.432 in assay [17]. Besides, the results for the composite z-score in assay [18], in [19] and in assay [20] were 0.702, 0.125 and 1.34, respectively. Moreover, the z-score in assay [2] is -1.05 (inactive); in [3] it was -1.64 (inactive); in assay [4], 3.24 (inactive); in [6], 2.89 (inactive); in assay [14], -0.929 (inactive).
Consider `CCN1C(C)=C(C(=O)OC)[C@@H](c2ccccc2)N2C(=O)[C@@]3(C(=O)OC)O[C@@]12[C@@H]1C(=O)N(C)C(=O)[C@@H]13`, for which the composite z-score was 0.962 in assay [1]; 1.44 in [5]; -0.122 in [7]; 0.584 in assay [8]; 0.333 in assay [9]; 0.0692 in assay [10]. Further, the composite z-score in [11] is 0.736; in assay [12], -0.0561; in assay [13] it was -0.45; in assay [15], 1.25; in assay [16], 0.622; in assay [17], 0.471. Besides, the values for the composite z-score in assay [18], in assay [19] and in assay [20] were 1.41, 1.1 and 0.613, respectively. The z-score in assay [2] was -0.444 (inactive); in assay [3] it was -0.76 (inactive); in assay [4], 1.74 (inactive); in assay [6], -0.0517 (inactive); in [14], -0.997 (inactive).
Regarding `CCCC[C@@H]1C[C@H]1[C@@H](NC(=O)c1ccccc1)c1ccccc1C(F)(F)F`, the composite z-score is 1.03 in [1]; 3.38 in [5]; 0.198 in assay [7]; 0.0984 in [8]; 0.961 in assay [9]; -0.123 in assay [10]. The composite z-score in [11] was 1.15; in assay [12], 0.526; in assay [13], 1.05; in assay [15], 0.0165; in [16] it was 0.415; in [17], -0.279. The composite z-score in assay [18] is -0.0027; in [19] it was -0.521; in [20] it was 0.616. Also, the z-score in assay [2] is 0.261 (inactive); in [3], 0.367 (inactive); in assay [4] it was 0.0237 (inactive); in assay [6], 0.151 (inactive); in [14], -0.261 (inactive).
As for `CC/C=C/C(=O)N(C[C@@H]1CCCO1)[C@@H]1CC(C(=O)NCCO)=C[C@H](Oc2c(I)cc(CO)cc2OC)[C@H]1O`, the composite z-score in assay [1] is 0.505; in assay [5] it was 1.69; in assay [7], 0.0612; in assay [8] it was -0.294; in [9], -0.155; in assay [10] it was -0.191. The composite z-score in assay [11] was -0.251; in [12], -0.154; in [13] it was -0.162; in assay [15], 0.541; in assay [16] it was -0.208; in assay [17], 0.0798. Besides, the composite z-score in [18] is -0.434; in assay [19], 0.554; in assay [20], 0.0756. For the same compound, the z-score in assay [2] is -0.811 (inactive); in assay [3] it was -1.79 (inactive); in assay [4], -1.91 (inactive); in [6] it was -0.159 (inactive); in assay [14] it was -1.44 (inactive).
